Compound activity from PubChem.
MCF10A rerep: induces DNA re-replication in MCF 10a normal breast cells; Potency, µM (top dose mostly 46.1 µM), without a hit: at the top dose activity, positive = re-replication, actives largely listed as activators; 2.9% of 350,000 active; MCF 10A DNA re-replication, Hoechst nuclear intensity, 48 h; also: potency is read from the fitted curve at half-maximal effect; % of control where 0% means no effect; nearly all actives have a fitted effect of over 50% in size
Chronic BCR inh: inhibitors of chronic active B-cell receptor signaling | ABC-DLBCL IkBa-CBG/CBR reporter, luminescence ratio, 4 h | Potency, µM (titrated, usually from 46.1 µM), for inactives: top-dose activity change, negative = inhibition, usual class: inhibitors | 0.05% of 340,000 active | AID 493014; active = well fitted inhibition curve with a large enough effect in the signal ratio, with a control signal flat, not every such curve was filed as active; inconclusive = small, poorly fitted or top-dose-only effect, or effect the other way, or a change in a side signal; the % refers to the signal ratio;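 also: potency is read from the fitted curve at half-maximal effect; plate controls were basal doxycycline-induced cells for no effect and cells given 10 µM MG132 for full effect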
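TMD8 human ABC-DLBCL cells with doxycycline-inducible IκBα–green luciferase fusion and unfused red luciferase, in 0.5% FBS medium; compounds up to 46 uM, 4 h at 37C. Green/red luminescence ratio, filter-overlap corrected, fitted to concentration-response curves.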
RORg inh: ROR gamma (mouse) transcription inhibition; 5.4% of 310,000 active; Potency, µM (top dose mostly 53.6 µM), without a hit: at the highest dose activity change, negative = inhibition, usual class: inhibitors; Drosophila S2 Gal4-RORgamma UAS-luciferase reporter, 20 h; also: potency is read from the fitted curve at half-maximal effect; % is scaled to controls: 0 for no effect and ±100 for the full control effect; nearly all actives have a fitted effect of over 60% in size
Target sequence (P51450 whole entry, looked up, the tested form may be a part): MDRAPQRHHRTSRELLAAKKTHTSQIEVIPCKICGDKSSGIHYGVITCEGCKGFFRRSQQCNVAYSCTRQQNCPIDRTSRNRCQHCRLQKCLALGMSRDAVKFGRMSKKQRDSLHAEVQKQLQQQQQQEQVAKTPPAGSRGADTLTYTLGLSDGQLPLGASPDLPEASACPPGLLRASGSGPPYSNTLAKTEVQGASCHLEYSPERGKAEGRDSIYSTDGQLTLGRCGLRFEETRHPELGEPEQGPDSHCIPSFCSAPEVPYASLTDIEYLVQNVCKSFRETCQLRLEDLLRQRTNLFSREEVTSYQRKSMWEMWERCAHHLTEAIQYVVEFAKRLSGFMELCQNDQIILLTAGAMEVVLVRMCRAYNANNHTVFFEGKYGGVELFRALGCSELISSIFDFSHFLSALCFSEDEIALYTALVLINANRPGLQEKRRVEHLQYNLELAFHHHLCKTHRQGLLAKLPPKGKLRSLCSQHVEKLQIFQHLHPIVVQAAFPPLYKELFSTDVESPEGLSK
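Drosophila S2 cells stably expressing Gal4-DBD/mouse RORγ fusion under metallothionein promoter plus UAS-luciferase; compound 1 h, then 700 uM CuSO4 induction for 20 h at ambient temperature; inhibition read as reduced luminescence.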
Giardia killer: kills Giardia lamblia; 0.15% of 340,000 active; activity change, % at 7.66 µM, hits read low; Giardia lamblia trophozoite viability; in the data active = activity change below about -80%; inconclusive = between about -30% and that limit;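 also: parasites exposed to compound for two days anaerobically before the ATP read; % is scaled to controls: 0 for no effect and ±100 for the full control effect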
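Giardia lamblia trophozoites (100 cells/well) were incubated with compounds for 48 h at 37 deg C under anaerobic conditions. Viability was read as ATP content by one-step luminescence after 15-30 min at room temperature.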
SW480 rereplic: inducers of DNA re-replication in SW480 colon cancer cells; SW480 DNA re-replication, Hoechst DNA content imaging, 48 h; 1.8% of 340,000 active; Potency, µM (highest dose often 46.1 µM), without a hit: top-dose re-replication activation, hits mostly activators; also: potency is read from the fitted curve at half-maximal effect; % of control where 0% means no effect; nearly all actives have a fitted effect of over 55% in size
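First, 250 cells per well were seeded. Next, compound or vehicle (23 nL) was pinned in, plates sat 48 hr at 37 C. Finally Hoechst was added for 40 min before fluorescence scanning.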
VP16 counter: inhibits Gal4-VP16 luciferase reporter, ROR gamma counter-screen | Drosophila S2 Gal4-VP16 UAS-luciferase, luminescence, 20 h | Potency, µM (top dose mostly 53.6 µM), for inactives: top-dose activity, negative = inhibition, actives largely listed as inhibitors | AID 2546 | 3.5% of 310,000 active;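 also: Gal4-VP16 expression switched on by copper sulfate through the metallothionein promoter; potency is read from the fitted curve at half-maximal effect; % is scaled to controls: 0 for no effect and ±100 for the full control effect; nearly all actives have a fitted effect of over 50% in size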
Numbers without * were called inactive; [ ] = another dose, or the depositor's remark. Only some compounds are listed: those with a hit (about 8.3% of all), similar ones and a draw of the others. Unless noted, calls follow the shape of the dose curve; as a rule, active = well fitted curve in the direction sought with a large enough effect; inconclusive = small, poorly fitted or top-dose-only effect, or another doubt; inactive = no such curve, though single readings can be large; an effect the other way counts as inactive or inconclusive.

Results for Cc1cc(-n2c(C)cc(C(=O)CSc3[nH]c(=O)cc(C(F)(F)F)c3C#N)c2C)no1 ?
MCF10A rerep: inconclusive; Chronic BCR inh: inconclusive; Giardia killer: -18; SW480 rereplic: 3.3µM*

What do the screens show for `CC(C)(C)C(Cn1ccnc1)NC(=O)c1ccc2nc(C3CC3)oc2c1` (centres undefined)?
MCF10A rerep: 7%; Chronic BCR inh: inconclusive; RORg inh: 28%; Giardia killer: 11; SW480 rereplic: -21%; VP16 counter: 13%

What do the screens show for `COCC(=O)Nc1nc2ccc(C)cc2s1`?
MCF10A rerep: 1%; Chronic BCR inh: inconclusive; RORg inh: inconclusive; Giardia killer: -10; SW480 rereplic: 0%; VP16 counter: inconclusive

Results for O=C(O)c1cc(N(Cc2ccccc2O)Cc2ccccc2O)ccc1O ?
RORg inh: -21%; Giardia killer: 7; VP16 counter: -2%

Results for CCNc1nc(NC(C)C)nc(N(n2cnnc2)S(=O)(=O)c2ccc(C)cc2)n1 ?
MCF10A rerep: 13%; Chronic BCR inh: 5%; RORg inh: 22%[10 µM]; Giardia killer: 13; VP16 counter: 3%

Results for CCOC(=O)[C@]1(C(NC(=O)OC)c2ccco2)CCCC1=O (some centres undefined) ?
RORg inh: -17%[10 µM]; VP16 counter: 0%[10 µM]

How did CC(C)c1nc(=S)c2ccccc2[nH]1 do in these assays?
MCF10A rerep: 1%; Chronic BCR inh: -11%; RORg inh: 5.6µM*; Giardia killer: -5; SW480 rereplic: -7%; VP16 counter: 10µM*

What do the screens show for `c1ccc(C2C3=C(Nc4ncnn42)c2ccccc2CCC3)cc1` (centres undefined)?
MCF10A rerep: inconclusive; Chronic BCR inh: inconclusive; RORg inh: 10µM*; Giardia killer: 7; SW480 rereplic: -11%; VP16 counter: inconclusive

What do the screens show for `O=C(Nc1ccc2oc(-c3ccc4ccccc4c3)nc2c1)c1ccc2c(c1)OCCO2`?
MCF10A rerep: 12%; Chronic BCR inh: inconclusive; RORg inh: -14%; Giardia killer: -16; SW480 rereplic: inconclusive; VP16 counter: -24%

What do the screens show for `O=C(CCc1ccccc1)NNC(=S)Nc1ccc(F)cc1`?
MCF10A rerep: 0%; Chronic BCR inh: -1%; RORg inh: 3.5µM*; Giardia killer: 2; SW480 rereplic: -2%; VP16 counter: inconclusive

How did O=C(Cc1ccc(Cl)cc1)NCCc1cnc[nH]1 do in these assays?
MCF10A rerep: -4%; Chronic BCR inh: 7%; RORg inh: -16%; Giardia killer: -10; SW480 rereplic: -9%; VP16 counter: 1%

What do the screens show for `O=C(NC(=S)N1CCCCC1c1cccnc1)c1ccc(Br)cc1` (centres undefined)?
MCF10A rerep: 7%; Chronic BCR inh: 3%; RORg inh: 0.5µM*; Giardia killer: -17; SW480 rereplic: 14%; VP16 counter: 1.3µM*

How did Cc1c(C(=O)Nc2nc3ccccc3[nH]2)oc2ccc(Br)cc12 do in these assays?
MCF10A rerep: inconclusive; Chronic BCR inh: -5%; RORg inh: 5.6µM*; Giardia killer: -24; SW480 rereplic: 0%; VP16 counter: 4.5µM*

How did COc1ccccc1N1CC(C(=O)OCC(=O)Nc2c(C)cccc2C)CC1=O (centres undefined) do in these assays?
MCF10A rerep: 0%; Chronic BCR inh: -1%; RORg inh: 0%; Giardia killer: 0; SW480 rereplic: -4%; VP16 counter: -12%

How did CC1CC(C)CN(C(=O)C2CCN(S(=O)(=O)N3CCC4(CC3)OCCO4)CC2)C1 (centres undefined) do in these assays?
MCF10A rerep: 5%; Chronic BCR inh: 5%; RORg inh: -11%; Giardia killer: 1; SW480 rereplic: -2%; VP16 counter: -8%

What do the screens show for `CC(=O)Nc1nc(NC(=O)/C=C/c2ccccc2)n(-c2ccccc2)n1`?
MCF10A rerep: 10%; Chronic BCR inh: 0%; RORg inh: 0.28µM*; Giardia killer: inconclusive; SW480 rereplic: 17%; VP16 counter: 0.89µM*
